Screens (PubChem BioAssay)
PPARg SRC2 recr – PPARgamma-driven SRC-2 recruitment agonism. PPARgamma LBD-SRC-2 recruitment, biochemical. 200,000 compounds, 0.34% hits. P37231. activation, % at 8 µM;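 further: 0% = vehicle and 100% = reference agonist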
SRC3 TRFRET art – flags TR-FRET format artefacts in PPARgamma SRC-3 recruitment agonist screen; 99,000 compounds, 0.39% hits; TR-FRET ratio at 8 µM; TR-FRET artefact counter-screen, PPARgamma/SRC-3 format; stronger effect = higher value; in the data active means TR-FRET ratio above about 2000
SRC1 TRFRET art – TR-FRET artefact, counter-screen to PPARgamma/SRC-1 agonist assay; TR-FRET detection artefact counter-screen, emission ratio; stronger effect = higher value; TR-FRET ratio at 8 µM; 99,000 compounds, 0.34% hits; AID 1051; in the data active means TR-FRET ratio above about 2300
PPARg SRC3 recr – PPARgamma-driven SRC-3 recruitment agonism; biochemical PPARgamma/SRC-3 coactivator recruitment assay; activation, % at 8 µM; 200,000 compounds, 0.26% hits; AID 731; in the data active means activation above about 23%;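 further: 0% = DMSO and 100% = reference agonist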
TR-FRET SRC-2 ct – flags TR-FRET format artefacts in PPARgamma SRC-2 recruitment agonist screen; AID 1049; TR-FRET artefact counter-screen; stronger effect = higher value; TR-FRET ratio at 8 µM; 200,000 compounds, 0.4% hits; in the data active means TR-FRET ratio above about 2000
PPARg SRC1 recr – promotes SRC-1 coactivator recruitment by human PPARgamma; P37231; PPARgamma-SRC-1 coactivator recruitment biochemical assay; activation, % at 8 µM; 200,000 compounds, 0.41% hits; in the data active means activation above about 19%;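 further: 0% = DMSO and 100% = reference agonist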
PPARg SRC2 conf – human PPARgamma SRC-2 recruitment agonism, confirmation | shares compounds with PPARg SRC3 recr | biochemical SRC-2 recruitment by PPARgamma | activation, % at 8 µM | 790 compounds, 52% hits | AID 1297;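 further: 0% = vehicle alone and 100% = reference agonist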
PPARg SRC1 conf – human PPARgamma SRC-1 recruitment agonism, confirmation. AID 1300. PPARgamma–SRC-1 coactivator recruitment biochemical assay. 790 compounds, 43% hits. activation, % at 8 µM. shares compounds with PPARg SRC3 recr; in the data active means activation above about 20%;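 further: 0% = vehicle wells and 100% = reference agonist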
PPARg SRC3 ag – confirmation of agonists of SRC-3 recruitment by human PPARgamma; activation, % at 8 µM; biochemical PPARgamma-SRC-3 coactivator recruitment, agonist mode; AID 1301; shares compounds with PPARg SRC3 recr; 790 compounds, 29% hits; in the data active means activation above about 24%;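 further: 0% = vehicle wells and 100% = reference agonist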
* hit, by the source's call; / = no result given. A selection: hits, their analogues and other compounds. The true share with any hit is near 0.84%. Unless noted, no stated cut-off is given here; in the data, active means activation above about 22%; inactive means the rest.

SMILES | PPARg SRC2 recr | SRC3 TRFRET art | SRC1 TRFRET art | PPARg SRC3 recr | TR-FRET SRC-2 ct | PPARg SRC1 recr | PPARg SRC2 conf | PPARg SRC1 conf | PPARg SRC3 ag
COc1ccc(CNC(=O)COC(=O)c2cc(-c3ccc(Cl)s3)nc3ccccc23)cc1 | 23* | / | / | 17 | 2696* | 13 | 20 | 16 | 12
CCCn1c(SCC(=O)NCc2ccccc2Cl)n[nH]c1=O | 1 | 1489 | 1904 | 0 | 1522 | -2 | / | / | /
COc1ccc(-n2ncc3c(NC(C)C)ncnc32)cc1 | 6 | / | / | 8 | 1605 | 19* | 6 | 4 | 1
Cc1onc(-c2ccccc2)c1C(=O)NNC(=S)NC(=O)/C=C/c1cccs1 | -6 | 1535 | 1752 | -5 | 1652 | -3 | / | / | /
S=c1[nH]ncn2c1cc1oc3ccccc3c12 | 37* | 2852* | 2955* | 28* | 2319* | 31* | 5 | -2 | 4
O=C(/C=C/c1ccccc1)NC(=S)N1CCSCC1 | 11 | 1495 | 1649 | 0 | 1539 | 0 | / | / | /
O=C(CSc1ccccc1)Nc1ccc(C(=O)Nc2ccc(O)cc2)cc1 | 37* | 1821 | 1849 | 18 | 1725 | 26* | 30* | 22* | 18
CCc1nnc(NS(=O)(=O)c2ccc(N/C=C\C(=O)c3cccc4ccccc34)cc2)s1 | 24* | 1728 | 1902 | 48* | 1761 | 23* | 23* | 22* | 41*
COc1ccc(-c2nnc(SCC(=O)c3[nH]c(C)c(C(C)=O)c3C)o2)cc1 | 9 | / | / | 0 | 1621 | 19* | 4 | 1 | 3
O=C(Cc1ccccc1)NCc1ccc2c(c1)OCO2 | -1 | / | / | -6 | 1270 | 0 | / | / | /
Cc1cc(C)nc(-n2nc(C)cc2NC(=O)CN2CCCC(C)C2)n1 (stereo unspecified) | 15 | / | / | 13 | 1531 | 20* | 4 | 4 | 2
O=C(O)CSc1c2c(nc3cc(C(=O)N4CCCC4)ccc13)CCCC2 | 9 | 1613 | 1966 | 2 | 1578 | 0 | / | / | /
CCn1c(=S)[nH]c2c(c1=O)C(C)(C)Cc1ccccc1-2 | 33* | 2752* | 3374* | 28* | 2673* | 44* | 36* | 23* | 25*
CC(C)C(OC(=O)c1cc2occc2n1C)C(=O)NCc1ccc2c(c1)OCO2 (stereo unspecified) | 13 | 1951 | 1700 | 31* | 1600 | 33* | 11 | 21* | 20
CN(C)S(=O)(=O)c1ccc(N2CCCC2)c(C(=O)Nc2nc(-c3cc(F)ccc3F)cs2)c1 | 6 | 1602 | 1689 | 5 | 1654 | -5 | / | / | /
Cc1cc(C)c(S(=O)(=O)N2CCN(C(=O)N(C)C)CC2)c(C)c1 | 5 | 1731 | 1879 | 1 | 1444 | -3 | / | / | /
CCn1c(=O)cc(SCC(=O)Nc2cc(OC)c(OC)c(OC)c2)c2ccccc21 | 55* | / | / | 42* | 2483* | 39* | 40* | 25* | 26*
Cc1ccc(-c2n[nH]c(=S)n2C)cc1Cl | 15 | 1766 | 2034 | 6 | 1847 | 26* | 10 | 9 | 10
COc1ccc(CNC(=O)CSc2cc(=O)n(C)c3ccccc23)cc1 | 26* | 2050* | 2843* | 24* | 2425* | 40* | 37* | 24* | 24*
Cc1cccc(C)c1NC(=O)c1sc(Cl)nc1C | 0 | 1492 | 1810 | 0 | 1593 | 6 | / | / | /
COCCCNC(=S)NC(=O)c1ccc(C)cc1 | -4 | 1481 | 1753 | 0 | 1567 | -4 | / | / | /
Cc1ccc(C)c(/C=N/n2cc(-c3ccccc3)[nH]c2=S)c1 | 5 | 1480 | 1705 | 3 | 1728 | -3 | / | / | /
O=[N+]([O-])c1ccc(-c2ccc(C=Nc3cccc4ccccc34)o2)cc1 | -3 | / | / | 7 | 1585 | 0 | / | / | /
O=C(N/N=C/c1sc(N2CCOCC2)nc1-c1ccccc1)c1ccccc1O | -1 | 1407 | 1582 | -5 | 1451 | 1 | / | / | /
Cc1ccccc1C(=O)Nc1nnc(-c2ccco2)s1 | 16 | 1974 | 2497* | 11 | 2099* | 24* | 42* | 36* | 26*
SMILES | PPARg SRC2 recr | SRC3 TRFRET art | SRC1 TRFRET art | PPARg SRC3 recr | TR-FRET SRC-2 ct | PPARg SRC1 recr | PPARg SRC2 conf | PPARg SRC1 conf | PPARg SRC3 ag
CCCC(C)NC(=O)c1ccc(OCc2ccc(Cl)cc2)c(OC)c1 (stereo unspecified) | 23* | 1723 | 2154 | 57* | 1657 | 62* | 31* | 56* | 48*
C=CCc1ccc(OCCCCCN2CCOCC2)c(OC)c1 | -6 | / | / | -1 | 1600 | 3 | / | / | /
CC(=O)NC1(c2ccccc2)CCN(c2cc(C)nc(-c3ccccc3)n2)CC1 | 3 | 1364 | 1800 | -2 | 1387 | 0 | / | / | /
CSc1nnc(-c2ccccc2SC)o1 | 20 | 2050 | 2301 | 14 | 1917 | 22* | 19 | 12 | 8
Cc1cc(C)n2c(SCC(=O)N(CC(C)C)c3c(N)n(CC(C)C)c(=O)[nH]c3=O)nnc2n1 | 11 | 1743 | 1613 | 4 | 1635 | 6 | / | / | /
Cc1nc2ccc(-c3nc4cc(N)ccc4o3)cc2[nH]1 | 16 | / | / | 18 | 1816 | 21* | 10 | 9 | 8
O=C(c1ccccc1)N1CCSc2sccc2C1=O | 29* | 2052* | 2582* | 12 | 2115* | 20 | 39* | 32* | 24*
COC(=O)c1cc(Br)c(=O)n(-c2ccccn2)c1 | -4 | / | / | -8 | 1459 | 6 | / | / | /
Cn1c(N=Nc2ccc(N3CCOCC3)cc2)[n+](C)c2ccccc21 | 53* | 2227* | 2668* | 39* | 2551* | 43* | 22 | 18 | 17
Cc1ccc(-c2[nH]c3ccccc3c2SCCNC(=O)c2cc3ccccc3oc2=O)cc1 | 4 | 1709 | 1683 | 6 | 1384 | 7 | / | / | /
COc1ccccc1-n1c(SCC(=O)NC(C)(C)C)nc(O)cc1=O | 6 | / | / | 4 | 1559 | 6 | / | / | /
CC(=O)c1cccc(S(=O)(=O)N2CCN(c3nc4cc(C)cc(C)c4cc3C#N)CC2)c1 | -6 | / | / | 39* | 1642 | 26* | -1 | -2 | -4
CCn1c(=O)cc(SCC(=O)NCc2ccc(C)cc2)c2ccccc21 | 70* | / | / | 76* | 3248* | 50* | 51* | 34* | 32*
CCOC(=O)CSC1=N/C(=C\c2ccc(OC)c(OC)c2)C(=O)N1C | 6 | 1555 | 1906 | 1 | 1613 | 12 | / | / | /
Cc1occc1C(=O)N/N=C/c1c[nH]c2ccccc12 | 2 | / | / | 10 | 1606 | 19* | 3 | 1 | 2
O=C(NCc1ccco1)C1Cc2ccccc2CN1S(=O)(=O)c1ccccc1F (stereo unspecified) | 9 | / | / | 4 | 1552 | 0 | / | / | /
CCCSc1nc2c(c(=O)[nH]c(=O)n2C)n1C | 10 | / | / | 15 | 1609 | 21* | 1 | 1 | 1
CC(=O)Nc1nc(C)c(C(C)=O)s1 | 7 | / | / | 20 | 1792 | 5 | / | / | /
